Experimental findings from PubChem BioAssay AID504834 (National Center for Advancing Translational Sciences (NCATS), 2011) are described below.

Among all 320,000 compounds or so, about 22,000 (6.9%) were called active. Roughly 27% stayed inconclusive and do not appear here. This is one part of a sample in which actives are shown more often than they occur. Values without a mark were called inactive. Calls follow the shape of the dose curve; as a rule, active = well fitted inhibition curve with a large enough effect; inconclusive = small, poorly fitted or top-dose-only effect, or another doubt; inactive = no such curve, though single readings can be large or run the other way.
% is scaled to controls: 0 for no effect and ±100 for the full control effect; potency is read from the fitted curve at half-maximal effect.

The nature of the experiment: Primary qHTS for delayed death inhibitors of the malarial parasite plastid, 96 hour incubation. The following applies: P. falciparum luciferase reporter growth; series mostly up to 28.7 µM; activity change, negative = inhibition: at the top concentration. The method, boiled down: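 Plates of compound plus infected erythrocytes (2% hematocrit, 0.05% parasitemia final) incubate 96 hours, 37 C, 5% CO2. Detection reagent added; reduced luminescence from the parasites' luciferase reporter flags inhibition.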
In general terms: Quantitative high-throughput screening tests each substance at several concentrations.
As to `CCc1ccc(C(=O)NN=C2CCCCCC2)s1`, the “activity change, negative = inhibition” value is -9.21%.
On the same count and under the same terms, the same measure for `COc1ccc(N2CCN(C(=O)c3ccc(N4CCCCS4(=O)=O)cc3)CC2)cc1`: 108%; for `Cc1cc(C)n(S(=O)(=O)c2cccc([N+](=O)[O-])c2)n1`: -17.8%.
In the case of `O=C(C1CCN(S(=O)(=O)c2ccc(Br)s2)CC1)N1CCN(C2CCCCC2)CC1`, the Potency was 4.65 µM (active).
`Cc1cc(C)cc(OCC(=O)NC(C)c2ccccc2)c1` (centres undefined): the “activity change, negative = inhibition” value is -4.04%.
`O=C(Cc1ccccc1)N1CCN(C2CCCCCC2)CC1`: the “activity change, negative = inhibition” value is 203%.
As for `O=C(O)c1ccccc1NC(=S)NC(NC(=O)c1ccccc1[N+](=O)[O-])C(Cl)(Cl)Cl` (centres undefined), the Potency was 13.1 µM (active).
For the compound `O=C(NCCN1CCOCC1)c1cc(Sc2cccc(Cl)c2)nc2ccccc12`, the Potency was 5.22 µM (active).
Consider `Cc1cccn2cc(-c3cccc(S(=O)(=O)N4CCCCC4)c3)nc12`, for which the “activity change, negative = inhibition” value is 5.08%.
Regarding `CC12CCC(C(=O)N(c3cccc(Cl)c3)C1=O)C2(C)C` (centres undefined), the “activity change, negative = inhibition” value is 86.3%.
In the case of `Cc1ccc(NC(=O)/C(=C\c2ccccc2)NC(=O)c2ccco2)cc1`, the “activity change, negative = inhibition” value is 19.5%.
Consider `Cc1ccc(CSc2ccc(S(=O)(=O)N3CCCCC3)cn2)cc1`, for which the “activity change, negative = inhibition” value was 17.7%.
On to `CC(=O)N=c1ncn(CC(COC(C)=O)OC(C)=O)c2nc[nH]c12` (centres undefined), for which the Potency was 7.38 µM (active).
Take `CC(C)(C)c1ccc(S(=O)(=O)N2CCN(C(=O)c3ccc4c(c3)C(=O)N(Cc3ccncc3)C4=O)CC2)cc1`: the “activity change, negative = inhibition” value was 1.22%.
Consider `Cc1cc(Cl)nc(NC(=O)Nc2cccc(Cl)c2)n1`, for which the “activity change, negative = inhibition” value is 26.6%.
On to `C/C(=N\NC(=O)c1cc(-c2ccc(O)cc2)nc2ccccc12)c1cccnc1`, for which the Potency is 9.28 µM (active).
`CN1CCN(C(=O)C(=O)c2cn(CC(=O)N3CCCC3)c3ccccc23)CC1`: the “activity change, negative = inhibition” value is -2.05%.
Same read-out and setting: the same measure for `Cc1nnsc1C(=O)NCc1c(F)cccc1Cl`: 6.81%.
Still for that read-out and setting: the same measure for `Cc1ccc2cccc(OCCCOc3ccccc3CO)c2n1`: 42.1%; for `CCOC(=O)C1CCCN(C(=O)CN(c2ccc(OC)cc2)S(=O)(=O)c2c(C)noc2C)C1` (centres undefined): 67.4%; for `CCCCCCCC(=O)OC(CN1CCCCCC1)CN1CCCC1=O` (centres undefined): 47.3%.
For the compound `COc1ccc(C(CC(=O)Nc2ccc(C)cc2)NC(=O)C(F)(F)F)cc1` (centres undefined), the “activity change, negative = inhibition” value is 22.6%.
Still for that read-out and setting: the value for `O=C1CC(NNc2ccccc2)C(=O)N1c1cccc(Cl)c1` (centres undefined) was 0%.
Still for that read-out and setting: the same measure for `O=C(c1c(F)cccc1F)N1CCN(S(=O)(=O)c2ccc3c(c2)OCCO3)CC1`: -5.48%.
For `O=C(NCc1ccncc1)C1CCCN(S(=O)(=O)c2ccc(Br)cc2)C1` (centres undefined), the “activity change, negative = inhibition” value is 19.8%.
On the same count and under the same terms, the value for `COC(=O)c1c(C)oc(C)c1S(=O)(=O)Nc1ccc(C(C)C)cc1` was -25.7%; that for `COC(=O)c1cc(NC(=O)c2ccco2)ccc1N1CCOCC1` was 71.2%; that for `CC(CC(=O)N1CCN(c2ccccc2)CC1)c1ccccc1` (centres undefined) was 20.5%.
On the same count and under the same terms, the value for `COc1ccc(N2CCN(C(=O)CSc3nc4cc(OC)c(OC)cc4cc3C#N)CC2)cc1` was 79%.
Regarding `Cc1ccc(S(=O)(=O)N(C)C)cc1NC(=O)COC(=O)/C=C/c1cccs1`, the “activity change, negative = inhibition” value is -0.398%.
Take `Cc1nc(N)nc(SCc2ccc([N+](=O)[O-])cc2)c1N`: the “activity change, negative = inhibition” value was 18.6%.
On the same count and under the same terms, the value for `O=C(OCC(=O)N1CCc2ccccc21)C1CCCN1S(=O)(=O)c1ccc(Cl)cc1` (centres undefined) was -14.8%.
On the same count and under the same terms, the value for `CCN(C(=O)COC(=O)c1sccc1C)c1c(N)n(Cc2ccccc2)c(=O)[nH]c1=O` was -27.9%; that for `CC1(C)CC(=O)C=C(c2ccc3ncccc3c2)C1` was -12.4%; that for `COc1ccc(OC)c(/C=N/NC(=O)c2ccc[n+](CC(=O)c3ccccc3)c2)c1` was 13.8%.
Consider `CCOC(=O)N1CCN(C(=O)C2CCN(S(=O)(=O)c3cc(Cl)ccc3OCC)CC2)CC1`, for which the “activity change, negative = inhibition” value is 38.7%.
Still for that read-out and setting: the value for `CCCC(=O)N1CCC(CCC(=O)NC2CC2)CC1` was 18.1%; that for `COc1ccc(-n2c(=O)[nH]c3cc(C(=O)NCCc4ccc(OC)c(OC)c4)ccc3c2=O)c(OC)c1` was 184%; that for `CCOc1ncccc1C(=O)OCC(=O)Nc1cccc(S(=O)(=O)N2CCCCCC2)c1` was -18.5%.
On to `Cc1ccc(N2C(=O)C3C4C=CC(CC4)C3C2=O)cc1Cl` (centres undefined), for which the Potency was 3.7 µM (active).
In the case of `N#Cc1ccc(C(=O)OCC(=O)NC(=O)NC2CCCCC2)cc1`, the “activity change, negative = inhibition” value was 11.6%.
Same read-out and setting: the value for `Cc1ccc(S(=O)(=O)N/N=C(\c2ccccc2)C2CC2)cc1` was -2.05%.
For the compound `CC1=CC(C)(C)NC(=S)N1NC(=O)c1ccccc1Cl`, the “activity change, negative = inhibition” value was 18.6%.
With `c1ccc(C2CCC(N3CCC(N4CCCCC4)CC3)CC2)cc1` (centres undefined), the Potency was 2.62 µM (active).
Take `CN(C)S(=O)(=O)c1ccc(N2CCCC2)c(C(=O)Nc2ccc(Br)cc2F)c1`: the Potency is 8.28 µM (active).
Consider `COC(=O)c1ccc2ccccc2c1OC1OC(CO)C(O)C(O)C1NC(C)=O` (centres undefined), for which the Potency is 10.4 µM (active).
With `COc1ccc(C(=O)Nc2ccc(C(=O)NCC3CCCO3)cc2)c(OC)c1OC` (centres undefined), the “activity change, negative = inhibition” value is -8.54%.
`Cc1ccc(CSc2nsc(C)c2C#N)cc1`: the “activity change, negative = inhibition” value was 15.2%.
As to `O=C(c1cccc(C(=O)N2CCN(c3ccc(F)cc3)CC2)c1)N1CCN(c2ccc(F)cc2)CC1`, the Potency is 9.28 µM (active).
For the compound `CC(=O)NCC(O)c1ccc([N+](=O)[O-])cc1` (centres undefined), the “activity change, negative = inhibition” value is 10.7%.
Still for that read-out and setting: the same measure for `Cc1ccc(NC(=O)Cn2nnc(C(=O)NCc3ccco3)c2N)c(C)c1`: -25.7%; for `COc1ccc(/C=N\NC(=O)c2sc(N)nc2C)cc1OC`: 42.8%; for `O=S(=O)(c1ccc(Cl)s1)N1CCC2(CC1)OCCO2`: -6%.
`CCN(CC)CCNC(=O)c1ccc(NC(=O)c2cc(-c3ccncc3)nc3ccccc23)cc1`: the Potency was 8.28 µM (active).
